HCV inhibitor: blocks hepatitis C virus; AID 651820; 340,000 tested, 3.4% active; Huh7.5.1 HCVcc-Cre infection, luciferase reporter, 44 h; Potency, µM (doses to about 41.8 µM), without a hit: at the top dose activity change, negative = inhibition, most hits filed as inhibitors; also: potency is read from the fitted curve at half-maximal effect; % is scaled to controls: 0 for no effect and ±100 for the full control effect
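Infectious HCVcc-Cre (~0.5 moi) was added to cells just after compound, with cells seeded 4 h earlier at 1,000 per well. Luciferase activity after 44 h culture reported infection; substrate was incubated 15 min at room temperature before reading.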
Shiga toxin inh: Shiga toxin inhibition; Vero cells, Shiga toxin protein synthesis inhibition reporter; inhibition, % at 38.7 µM; 290,000 tested, 9.2% active; in the data active = inhibition mostly above about 28%, no sharp cut-off; inactive = mostly below about 43%; also: 0% is about no effect
Pf growth 48h: inhibits P. falciparum growth in the first generation, 48 h. P. falciparum luciferase growth in erythrocytes, 48 h. Potency, µM (top dose mostly 28.7 µM), inactives show at the highest dose activity change, negative = inhibition, actives largely listed as inhibitors. 310,000 tested, 5.9% active; also: potency is read from the fitted curve at half-maximal effect; % is scaled to controls: 0 for no effect and ±100 for the full control effect
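Firefly luciferase activity from engineered P. falciparum reports growth; inhibitors lower the luminescent signal. Cultures contained 2% hematocrit erythrocytes at 0.1% final parasitemia.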
AMA1-RON2 inh: AMA1-RON2 (P. falciparum) interaction inhibition. AlphaScreen AMA1-biotinylated RON2 peptide binding. 360,000 tested, 0.2% active. Potency, µM (highest dose often 58.2 µM), inactives show at the highest dose activity change, negative = inhibition, usual class: inhibitors. AID 720542;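 also: potency is read from the fitted curve at half-maximal effect; 0% = vehicle wells and -100% = peptide control; nearly all actives have a fitted effect of over 45% in size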
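AMA1 (3D7) with his tag at 25 nM final met compounds first, then biotinylated RON2 peptide at 25 nM; detection used donor plus acceptor beads, 10 µg/mL apiece, read by AlphaScreen after 30 min at room temperature.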
Cycloheximide cs: counter-screen hit for Shiga toxin inhibitors, cycloheximide; cell reporter, cycloheximide protein synthesis inhibition counterscreen; max response, %; 300,000 tested, 12% active; AID 2314; in the data active = max response mostly above about 13%, no sharp cut-off; inactive = mostly below about 14%; also: read at 38.3 µM for the half of the compounds with a filed dose; 0% is about no effect
Pf growth 96h: P. falciparum growth inhibition at 96 hours; P. falciparum luciferase reporter growth, 96 h; Potency, µM (series often up to 28.7 µM), for the others: top-dose activity change, negative = inhibition, usual class: inhibitors; 320,000 tested, 6.9% active; AID 504834; also: potency is read from the fitted curve at half-maximal effect; % is scaled to controls: 0 for no effect and ±100 for the full control effect
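Readout is luminescence from an integrated firefly luciferase in P. falciparum. Red cells, 2% hematocrit and 0.05% parasitemia final, were cultured with compound through two parasite generations (96 hours) at 37 C, 5% CO2.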
* hit, by the source's call; i = inactive; ? = inconclusive; . = no result shown; ! = a repeat was not active; [ ] = another dose, or the depositor's remark. This is a sample that favours compounds with a hit; in the whole collection about 21% have one here. Unless noted, calls follow the shape of the dose curve; as a rule, active = well fitted curve in the direction sought with a large enough effect; inconclusive = small, poorly fitted or top-dose-only effect, or another doubt; inactive = no such curve, though single readings can be large; an effect the other way counts as inactive or inconclusive.

SMILES | HCV inhibitor | Shiga toxin inh | Pf growth 48h | AMA1-RON2 inh | Cycloheximide cs | Pf growth 96h
COc1cc(/C=C/C(=O)OCC(=O)Nc2ccc3[nH]c(=O)[nH]c3c2)ccc1OC(F)F | . | . | . | -12% | . | .
CNC1C(OC2C(O[C@@H]3C(O)C(O)[C@@H](N=C(N)N)C(O)C3N=C(N)N)OC(C)[C@@]2(O)CO)OC(CO)C(O)C1O (some centres undefined) | . | . | 4% | . | . | 5%
CCOC(=O)C1CCN(Cc2c(O)ccc3ccccc23)CC1 | -11% | -26 | ? | 5% | 9 | 9.3µM*
Fc1ccc(-c2cnn3c(-c4ccncc4)ccnc23)cc1 | 11% | 73* | 145% | 18% | 22* | i
CC(=O)Nc1c(NC(=O)CC#N)[nH]c2c(c1=O)c(=O)n(C)c(=O)n2C | 15% | 5 | 17% | 14% | 4 | -25%
O=C(NC1CCCCC1)N1CCCC(c2nc3ccccc3[nH]2)C1 (centres undefined) | ? | 2 | -15% | 3% | -1 | 1.5µM*
Cc1nc(SCc2ccc(C#N)cc2)n[nH]1 | 15% | . | 6% | 5% | 18* | 13µM*
C/C(=N\Nc1ccc(F)cc1F)c1ccccc1O | ? | 79* | 26% | 0% | 28* | 15%
O=C(c1cccs1)N(Cc1ccco1)C1CCS(=O)(=O)C1 (centres undefined) | 0% | 26 | 28% | 3% | -2 | 5.2µM*
COc1cccc(/C=N/NC(=O)c2nnn(-c3nonc3N)c2CN(C)C2CCCCC2)c1 | . | . | . | -4% | . | .
Cc1ccc(C(=O)Nc2cccc3cccnc23)cc1Br | 0% | . | . | -2% | . | .
COc1cc(/C=C(\C#N)C(=O)NC(C)C)ccc1OCc1ccc(C(=O)O)cc1 | 7% | 10 | -1% | -3% | 6 | -23%
CC(C)(C)NC[C@H](O)c1cc(O)cc(O)c1 | . | . | 2% | . | . | -19%
N#Cc1cnc(NN)nc1 | 10% | 1 | 10µM* | -4% | -2 | ?
CCN(CC)S(=O)(=O)c1ccc(N2CCOCC2)c(NC(=O)c2nn(C)c(=O)c3ccccc23)c1 | -22% | . | . | 9% | . | .
CCN1CCN(c2ccc(NC(=O)c3ccc4c(c3)[nH]c(=O)n4Cc3ccc(OC)cc3)cc2)CC1 | ? | -11 | ? | ? | -2 | 10µM*
CCCC(=O)Nc1ccc(S(=O)(=O)N2CCC(c3nc4ccccc4[nH]3)CC2)cc1 | ? | . | 13µM* | -7% | . | 5.2µM*
CCCC[N+]12CCC(CC1)C(Cc1ccccc1)C2 (centres undefined) | -1% | 1 | ? | -4% | -2 | ?
O=c1c(Cl)c(N2CCN(c3ccc(F)cc3)CC2)cnn1-c1nc2ccccc2s1 | 1% | 75* | 196% | 13% | 39* | 184%
CC(C)(C)c1cc(NC(=O)Nc2ccc(Cl)cc2Cl)no1 | ? | 78* | ? | -6% | 19* | -21%
CCOC(=O)CNC1CC(=O)N(c2ccc(Br)cc2)C1=O (centres undefined) | 19% | 5 | ? | 63% | -2 | 2%
Cc1ccc(C)n1-c1ccc(N(C)C)cc1 | -27% | 16 | 14% | 28µM* | 17 | ?
CC12CC[C@H]3[C@@H](CCC4(O)C[C@H](O)CCC34/C=N/NC(=O)Cc3ccccc3)C1(O)CCC2C1=CC(=O)OC1 (some centres undefined) | 8% | 5 | ? | 13% | -5 | -9%
Cc1cc(OC(C)C(=O)NCc2cccnc2)c2c3c(c(=O)oc2c1)CCC3 (centres undefined) | ? | -3 | ? | -10% | -2 | 10µM*
O=C(Cn1c(CO)nc2ccccc21)NCc1ccc2c(c1)OCO2 | ? | -7 | 0% | 0% | -1 | 4%
SMILES | HCV inhibitor | Shiga toxin inh | Pf growth 48h | AMA1-RON2 inh | Cycloheximide cs | Pf growth 96h
Cc1cc(=O)n(-c2ccccc2)n1-c1ccccc1 | 0% | -8 | 1% | 10% | 1 | 9%
Nc1c2c(nc3sc4c(c13)CCCCC4)CCCCC2 | ? | 59* | 151% | 7% | 51* | 109%
CC(=O)O[C@H]1C[C@H](O[C@H]2[C@@H](O)CC(O[C@H]3[C@@H](O)C[C@H](O[C@H]4CC[C@@]5(C)[C@H](CC[C@@H]6[C@@H]5CC[C@]5(C)[C@@H](C7=CC(=O)OC7)CC[C@]65O)C4)O[C@@H]3C)O[C@@H]2C)O[C@H](C)[C@H]1O[C@@H]1O[C@H](CO)[C@@H](O)[C@H](O)[C@H]1O (some centres undefined) | . | . | ? | . | . | 4.8µM*
CCN(CC)c1ccc(/C=C2/C(=O)N(c3ccc([N+](=O)[O-])cc3)N=C2N2CCOCC2)cc1 | . | -4 | -16% | . | 1 | 53%
C=CCCC(=O)N1C[C@H]2CON(C)[C@H]2C[C@H]1c1ccc(Br)cc1 | . | . | . | -4% | . | .
COc1cccc2c1C(=O)c1c(O)c3c(c(O)c1C2=O)C[C@@](O)(C(C)=O)C[C@@H]3O[C@H]1C[C@H](N)[C@H](O)[C@H](C)O1 | 6.3µM*! | 42*! | 0.37µM* | 7% | 5 | 0.59µM*
O=C(Nc1nc(-c2cccs2)c(-c2ccccc2)s1)c1ccco1 | ? | 31 | 28% | -6% | 18* | 12%
COCCNC(=O)N1[C@H]2CC[C@@H]1C(C(=O)OC)=C(c1ccc(-c3ccccc3)c(F)c1)C2 | 3.2µM* | . | ? | -11% | . | ?
O=C(CSc1nnc(COc2ccc(F)cc2)o1)N1c2ccccc2CCc2ccccc21 | . | -5 | 4.1µM* | 4% | 8 | ?
O=C(Nc1ccccc1)N1CCC(c2nc(-c3ccc(S(=O)(=O)N4CCOCC4)cc3)no2)CC1 | 10µM* | -10 | ? | -6% | -1 | 8.3µM*
CCCc1nc2ccccc2c(C(=O)OCC(=O)NCc2ccc3c(c2)OCO3)c1CC | ? | -22 | 10µM* | 6% | 1 | 8.3µM*
O=C(CN1CCN(C(=O)c2ccc(-c3nc4ccccc4s3)o2)CC1)Nc1ccc(F)cc1 | 13µM* | . | 12µM* | -8% | . | 13µM*
O=Cc1c(Cl)nc2ccccn2c1=O | 10µM* | 15 | 15% | 0% | 1 | -12%
CCOc1ccc(OCCOCCN2CCOCC2)cc1 | 23% | -5 | . | 24% | -5 | 26%
O=C(CNC(=O)OCc1ccccc1)NCC(=O)Oc1ccc([N+](=O)[O-])cc1 | 6% | . | . | 16% | . | .
COc1ccc(C2CC(c3cccs3)=NN2C(=O)CSc2nc(=O)n3ccc(C)cc3n2)cc1 (centres undefined) | ? | . | 12µM* | 2% | . | ?
COc1ccc(NC(=O)C2C3C=CC(O3)C2C(=O)NCc2cccnc2)cc1 (centres undefined) | 15% | -13 | 25% | 16% | -3 | 10µM*
NC(=O)c1c(/N=C/c2cccs2)sc2c1CCCC2 | 2% | 21 | 53% | 4% | 10* | 55%
Cc1cccc(NS(=O)(=O)c2ccc(C(=O)NCCCN3CCCC3=O)cc2)c1C | -6% | . | ? | -8% | . | ?
COc1ccc(-c2cc(C(=O)N/N=C(\C)c3cccnc3)c3ccccc3n2)c(OC)c1 | -1% | 42* | 29% | 45% | 18 | ?
Cc1cccc(NC(=O)/C(C#N)=C/c2cccc([N+](=O)[O-])c2)n1 | 5% | -5 | 34% | 10% | -8 | -21%
C=CCOC(=O)COc1ccc2c3c(c(=O)oc2c1)CCCC3 | . | . | . | 14% | . | .

Bioassay records as filed in PubChem.
